“And” between values parts separate entries of the source, which are not always exact repeats. Equal entries are not always repeated. Records with an inconclusive call do not appear. A call without a number means that no potency is given here. Where a structure was tested more than once in an assay, its records may differ in their call. The source made the active and inactive calls. Unless noted, calls follow the shape of the dose curve; as a rule, active = well fitted curve in the direction sought with a large enough effect in the repeat runs; inconclusive = weak or mixed curves; inactive = no such curve, though single readings can be large; an effect the other way counts as inactive or inconclusive.
Tests used:
[1] = qHTS assay for small molecules that induce genotoxicity in human embryonic kidney cells expressing luciferase-tagged ATAD5 (AID 651632); also: nearly all actives have a fitted effect of over 15% in size; also: potency is read from the fitted curve at half-maximal effect
How it was run: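 Reporter cells (HEK293T) express luciferase-tagged ATAD5, a protein that accumulates after DNA damage. Treat 16 hr at 37C/5% CO2, add Amplite, wait 30 min at RT, and read luminescence.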

[2] = qHTS assay for small molecule agonists of the p53 signaling pathway - cell viability (AID 651633; calls by dose curve; also: nearly all actives have a fitted effect of over 30% in size; also: potency is read from the fitted curve at half-maximal effect)
How it was run: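 Viability counter-read: CellTiter-Glo luminescence (30 min, room temperature) in the same p53RE-bla plates. These plates had been exposed to compounds for 16 h at 37 C.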

[3] = qHTS assay for small molecules that induce genotoxicity in human embryonic kidney cells expressing luciferase-tagged ATAD5 - cell viability (AID 651634; calls by dose curve; also: nearly all actives have a fitted effect of over 25% in size; also: potency is read from the fitted curve at half-maximal effect)
How it was run: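 Seeding of 2,000 HEK293T ATAD5-luciferase cells per well preceded pin-tool compound transfer. Plates sat 15.5 hr at 37C under 5% CO2, then fluorescence was read after 30 min with CellTiter-Fluor.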

[4] = qHTS assay for small molecule disruptors of the mitochondrial membrane potential - cell viability (AID 720634; calls by dose curve;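 also: human HepG2 liver cancer cells; series mostly up to about 83 µM; nearly all actives have a fitted effect of over 20% in size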)
How it was run: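 Measuring cytotoxicity alongside mitochondrial potential, the screen quantified ATP by luminescence in HepG2 cells after 1 hr compound incubation and a 30 min room-temperature CellTiter-Glo step.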

[5] = qHTS assay to test for compound auto fluorescence at 590 nm (red) in HepG2 cells (AID 720674)
How it was run: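 Red autofluorescence (Ex/Em 540/590 nm, Rose Bengal sodium equivalents) was measured in HepG2 cells, 2,000 per well in MEM plus 10% FBS, plated overnight at 37 C. Readings were taken 1 hr after adding 23 nL compound or DMSO, at 37 C and 5% CO2.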

[6] = qHTS assay to test for compound auto fluorescence at 535 nm (green) in HepG2 cells (AID 720675)
[7] = qHTS assay to test for compound auto fluorescence at 460 nm (blue) in HEK293 cells (AID 720678)
How it was run: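 Blue-channel (Ex/Em 405/460 nm) intensity measured in HEK293 cultures after overnight compound exposure at 37C; signal expressed relative to triamterene. Cells plated 2,000 per well in 10% dialyzed FBS medium and allowed 4-5 hr to attach.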

[8] = qHTS assay to test for compound auto fluorescence at 535 nm (green) in HEK293 cells (AID 720680)
[9] = qHTS assay to test for compound auto fluorescence at 460 nm (blue) in HEK293 cell free culture (AID 720681)
How it was run: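 Blue fluorescence (Ex 405/Em 460 nm, triamterene-equivalent) was read immediately after pin transfer of compound or DMSO into medium (DMEM, 10% FBS) without cells.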

[10] = qHTS assay to test for compound auto fluorescence at 535 nm (green) in HEK293 cell free culture (AID 720682)
How it was run: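 No cells present: wells hold DMEM supplemented with 10% FBS, into which compound or vehicle is pinned. Green emission is then recorded (485 nm excitation, 535 nm emission) and scaled to fluorescein.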

[11] = qHTS assay to test for compound auto fluorescence at 590 nm (red) in HEK293 cell free culture (AID 720683)
How it was run: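 Red-channel autofluorescence of compounds in culture medium (DMEM, 10% FBS), no cells, measured at 540/590 nm. Rose Bengal sodium is the reference fluorophore for equivalence.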

[12] = qHTS assay to test for compound auto fluorescence at 590 nm (red) in HepG2 cell free culture (AID 720684)
How it was run: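 Steps: dispense MEM/10% FBS medium, no cells; pin compound or DMSO vehicle; read red channel, Ex/Em 540/590 nm. Output given as Rose Bengal sodium equivalents.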

[13] = qHTS assay to test for compound auto fluorescence at 460 nm (blue) in HepG2 cell free culture (AID 720685)
How it was run: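 Compound (23 nL) or DMSO pinned into cell-free MEM with 10% FBS; blue fluorescence read at 405/460 nm excitation/emission, expressed as auto-fluorescence equivalency to triamterene.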

[14] = qHTS assay to test for compound auto fluorescence at 535 nm (green) in HepG2 cell free culture (AID 720686)
[15] = qHTS assay to test for compound auto fluorescence at 460 nm (blue) in HepG2 cells (AID 720687)
How it was run: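 Blue-channel autofluorescence (Ex/Em 405/460 nm, triamterene-equivalent) was measured after 1 hr compound exposure at 37 C, 5% CO2. Cells were HepG2, plated overnight at 37 C in MEM plus 10% FBS.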

[16] = molecular target: Glucocorticoid receptor (Homo sapiens) (UniProt P04150); experiment: qHTS assay to identify small molecule agonists of the glucocorticoid receptor (GR) signaling pathway (AID 720691; active = well fitted activation curve with a large enough effect in the signal ratio in the repeat runs, not every such curve was filed as active; the % refers to the signal ratio)
How it was run: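 Reporter read-out: fluorescence intensity following 2 h room-temperature LiveBLAzer B/G FRET substrate loading. Prior step: GR-bla HeLa cells held 4 h, then treated 18 h at 37 C.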

[17] = qHTS assay to test for compound auto fluorescence at 590 nm (red) in HEK293 cells (AID 720679)
How it was run: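 Red-channel autofluorescence (Ex/Em 540/590 nm; Rose Bengal sodium reference) was measured after overnight 37C, 5% CO2 exposure of attached HEK293 cells, 2,000 per well in medium with 10% dialyzed FBS.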

[18] = molecular target: Glucocorticoid receptor (Homo sapiens) (UniProt P04150); experiment: qHTS assay to identify small molecule antagonists of the glucocorticoid receptor (GR) signaling pathway (AID 720692; active = well fitted inhibition curve with a large enough effect in the signal ratio in the repeat runs, not every such curve was filed as active; the % refers to the signal ratio; also: potency is read from the fitted curve at half-maximal effect)
How it was run: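 Dexamethasone (5 nM final) stimulated a stably integrated GRE-beta-lactamase reporter in HeLa cells during 18 h co-incubation with compounds; signal was quantified as fluorescence intensity of B/G FRET substrate after 2 h.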

[19] = qHTS assay for small molecule disruptors of the mitochondrial membrane potential (AID 720635); also: potency is read from the fitted curve at half-maximal effect
How it was run: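 Mitochondrial membrane potential tracked with Mito-MPS dye, red aggregates (ex 540/em 590 nm) against green monomers (ex 490/em 535 nm). Compound treatment 1 hr at 37C, dye 30 min in HepG2.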

Sequence of Glucocorticoid receptor (Homo sapiens) (P04150 whole entry, looked up): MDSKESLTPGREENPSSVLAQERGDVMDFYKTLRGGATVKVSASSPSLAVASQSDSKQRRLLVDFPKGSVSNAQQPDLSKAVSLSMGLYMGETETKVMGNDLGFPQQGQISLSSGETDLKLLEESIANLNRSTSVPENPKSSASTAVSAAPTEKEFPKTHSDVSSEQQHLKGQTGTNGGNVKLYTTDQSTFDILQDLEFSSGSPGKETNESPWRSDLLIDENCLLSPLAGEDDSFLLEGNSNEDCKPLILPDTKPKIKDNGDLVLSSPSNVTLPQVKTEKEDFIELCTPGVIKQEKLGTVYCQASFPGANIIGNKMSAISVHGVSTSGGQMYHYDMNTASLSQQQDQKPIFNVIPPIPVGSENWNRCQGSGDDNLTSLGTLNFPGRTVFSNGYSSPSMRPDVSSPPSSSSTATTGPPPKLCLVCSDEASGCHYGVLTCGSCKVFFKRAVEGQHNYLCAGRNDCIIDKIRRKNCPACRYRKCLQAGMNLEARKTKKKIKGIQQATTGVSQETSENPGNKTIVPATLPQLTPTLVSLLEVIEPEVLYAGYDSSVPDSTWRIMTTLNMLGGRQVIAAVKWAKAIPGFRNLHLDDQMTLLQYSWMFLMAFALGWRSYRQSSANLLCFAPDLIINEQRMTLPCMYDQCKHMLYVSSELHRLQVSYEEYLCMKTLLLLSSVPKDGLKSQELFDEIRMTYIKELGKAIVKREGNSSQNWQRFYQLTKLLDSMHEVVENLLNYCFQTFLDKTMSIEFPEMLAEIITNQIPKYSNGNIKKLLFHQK

| Structure (SMILES) | Potency [1] | Potency [2] | Potency [3] | Potency [4] | Potency [5] | Potency [6] | Potency [7] | Potency [8] | Potency [9] | Potency [10] | Potency [11] | Potency [12] | Potency [13] | Potency [14] | Potency [15] | Potency [16] | Potency [17] | Potency [18] | Potency [19] |
| --- | --- | --- | --- | --- | --- | --- | --- | --- | --- | --- | --- | --- | --- | --- | --- | --- | --- | --- | --- |
| S=C([S-])NCCNC(=S)[S-].S=C([S-])NCCNC(=S)[S-].[Mn+2].[Zn+2] | inactive | inactive | inactive | inactive | inactive | inactive | inactive | inactive | inactive | inactive | inactive | inactive | inactive | inactive | inactive | inactive |  |  |  |
| COc1ccc2cc1Oc1ccc(cc1)C[C@H]1c3c(cc4c(c3Oc3cc5c(cc3OC)CCN(C)[C@@H]5C2)OCO4)CCN1C | inactive | inactive | 29.8 µM (active) | inactive | inactive | inactive | inactive | inactive | inactive | inactive | inactive | inactive | inactive | inactive | inactive | inactive | inactive | inactive |  |
| CCCCCCCCCCOC(=O)c1ccccc1C(=O)OCCCCCCCC | inactive | inactive | inactive | inactive | inactive | inactive | inactive | inactive | inactive |  | inactive | inactive | inactive |  | inactive | inactive |  |  | inactive |
| CN(C)C(=O)COC(=O)Cc1ccc(OC(=O)c2ccc(N=C(N)N)cc2)cc1 | inactive | inactive | inactive | inactive | inactive | inactive | inactive | inactive |  | inactive | inactive | inactive |  |  |  | inactive | inactive | inactive | inactive |
| C#C[C@]1(OC(C)=O)CC[C@H]2[C@@H]3CCC4=C[C@@H](OC(C)=O)CC[C@@H]4[C@H]3CC[C@@]21C | inactive | 29.8 µM (active) and inactive | inactive | inactive | inactive | inactive | inactive | inactive | inactive | inactive | inactive | inactive | inactive | inactive | inactive | inactive |  | 9.52 µM (active) | 13.3 µM (active) |
| Nc1ccc(Oc2ccc(Cl)cc2)cc1 | inactive | inactive | inactive | inactive | inactive | inactive | inactive | inactive |  | inactive | inactive | inactive | inactive | inactive | inactive |  | inactive | 24 µM (active) |  |
| CNc1ccc([N+](=O)[O-])cc1 | inactive | inactive | 61.3 µM (active) | inactive | inactive | inactive | inactive | inactive |  |  | inactive | inactive | inactive | inactive | inactive |  | inactive |  |  |
| COc1ccc(-c2coc3cc(O)ccc3c2=O)cc1 | 1.72 µM (active) | inactive | inactive | inactive | inactive | inactive | inactive | inactive | inactive | inactive | inactive | inactive | inactive | inactive | inactive | inactive |  |  | 10.9 µM (active) |
| CCCCCC/C=C\CCCCCCCC(=O)O | inactive | inactive | inactive | inactive | inactive | inactive | inactive | inactive | inactive | inactive | inactive | inactive | inactive | inactive |  |  | inactive |  |  |
| Oc1cc(Cl)cc(Cl)c1Cl |  | inactive |  |  | inactive | inactive | inactive | inactive |  | inactive | inactive | inactive |  | inactive | inactive | inactive | inactive |  | 4.97 µM (active) |
| O=C(O)c1cc(O)c2ccccc2c1O | inactive | 30.6 µM (active) | inactive |  | inactive | inactive | inactive | inactive | inactive | inactive | inactive | inactive | inactive | inactive | inactive |  |  |  |  |
| C#C[C@]1(O)CC[C@H]2[C@@H]3[C@H](C)CC4=C(CCC(=O)C4)[C@H]3CC[C@@]21C | inactive |  | inactive | inactive | inactive | inactive | inactive | inactive | inactive |  | inactive | inactive | inactive | inactive | inactive |  | inactive |  |  |
| CCCCCCCCCCCCOC(=O)c1ccc(O)cc1 | inactive | inactive |  |  | inactive | inactive | inactive | inactive | inactive | inactive | inactive | inactive | inactive | inactive | inactive |  |  |  | 3.46 µM (active) |
| CC(C)(C)c1ccc(C(O)CCCN2CCC(C(O)(c3ccccc3)c3ccccc3)CC2)cc1 (stereo unspecified) | inactive | 29.8 µM (active) and 18.8 µM (active) |  | inactive | inactive | inactive | inactive | inactive | inactive | inactive | inactive | inactive | inactive | inactive | inactive | inactive | inactive | inactive |  |
| CN1CCC[C@@H]1CCO[C@](C)(c1ccccc1)c1ccc(Cl)cc1 |  | inactive | inactive | inactive | inactive | inactive | inactive | inactive | inactive | inactive | inactive | inactive |  |  | inactive |  | inactive |  |  |
| CC[C@H](C)COC(=O)/C=C/c1ccc(N=Cc2ccc(OC)cc2)cc1 |  | inactive | inactive |  | inactive | inactive | inactive | inactive | inactive | inactive | inactive | inactive | inactive | inactive | inactive | inactive | inactive | inactive | 30.6 µM (active) |
| CCN(CC)C(=O)c1cc(S(=O)(=O)Cc2ccccc2)c(N2CCC(c3ccccc3)CC2)cc1N(CC)CCN(C)C | inactive | 29.8 µM (active) | 29.8 µM (active) |  | inactive | inactive | inactive | inactive | inactive |  | inactive | inactive | inactive | inactive | inactive | inactive | inactive | 21.3 µM (active) and inactive |  |
| CCC(C)[O-].CCC(C)[O-].CCOC(=O)/C=C(/C)[O-].[Al+3] |  |  |  | inactive | inactive | inactive | inactive | inactive | inactive | inactive | inactive | inactive | inactive | inactive | inactive |  |  |  | inactive |
| O=C1NC(=O)[C@@H]2CC=CC[C@H]12 |  | inactive | inactive | inactive | inactive | inactive | inactive | inactive |  |  | inactive | inactive | inactive | inactive | inactive | inactive |  | inactive | inactive |
| CN1CCN(Cc2cc(-c3ccc4[nH]c(=O)oc4c3)co2)[C@@H](c2ccc(F)cc2)C1 | inactive | inactive |  | inactive | inactive | inactive | inactive | inactive | inactive | inactive | inactive | inactive | inactive | inactive | inactive | inactive | inactive | 42 µM (active) | 14.8 µM (active) |
| CCC(C)n1ncn(-c2ccc(N3CCN(c4ccc(OC[C@H]5CO[C@](Cn6cncn6)(c6ccc(Cl)cc6Cl)O5)cc4)CC3)cc2)c1=O (stereo partly specified) | inactive | inactive |  | inactive | inactive | inactive | inactive | inactive | inactive | inactive | inactive | inactive |  |  | inactive |  | inactive |  |  |
| O=C1CCc2ccc(OCCCCN3CCN(c4cccc(Cl)c4Cl)CC3)cc2N1 |  | 23.7 µM (active) | inactive |  | inactive | inactive | inactive | inactive | inactive | inactive | inactive | inactive | inactive | inactive | inactive | inactive | inactive |  |  |

From PubChem BioAssay (Tox21)
